Test results published in the supplement of paper PMC11006884.
Targets with a hit are over-represented here; the source holds about 6,500 in all. About 2% of all pairs of compound and target were hits.

compound: COC(=O)C#Cc1ccccc1 [methyl 3-phenylpropiolate]; experiment: log2 ratio of iodoacetamide-alkyne labeling of the cysteine site, DMSO over compound (competition); higher = stronger covalent engagement of the cysteine by the compound, active = 1 or more; conditions: 500 µM; treatment time 1 h; system: HEK293T cell lysate
How it was run: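 The log2 competition ratio per cysteine is defined as mean reporter intensity in control channels over mean reporter intensity in compound channels. Lysate from HEK293T cells (2 mg/mL) received electrophile (500 µM) or vehicle for 1 h at ambient temperature, followed by iodoacetamide alkyne for 1 h. Samples were clicked to sCIP-TMT reagents, pooled, trypsin-digested overnight at 37 °C, streptavidin-enriched, acid-eluted and run on Orbitrap Eclipse LC-MS/MS with FAIMS, with quantification in FragPipe. Three replicates with duplicate channels were used, and any cysteine quantified in only one replicate was excluded.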

Sequence of UniProt Q9BYI3 (Q9BYI3 whole entry): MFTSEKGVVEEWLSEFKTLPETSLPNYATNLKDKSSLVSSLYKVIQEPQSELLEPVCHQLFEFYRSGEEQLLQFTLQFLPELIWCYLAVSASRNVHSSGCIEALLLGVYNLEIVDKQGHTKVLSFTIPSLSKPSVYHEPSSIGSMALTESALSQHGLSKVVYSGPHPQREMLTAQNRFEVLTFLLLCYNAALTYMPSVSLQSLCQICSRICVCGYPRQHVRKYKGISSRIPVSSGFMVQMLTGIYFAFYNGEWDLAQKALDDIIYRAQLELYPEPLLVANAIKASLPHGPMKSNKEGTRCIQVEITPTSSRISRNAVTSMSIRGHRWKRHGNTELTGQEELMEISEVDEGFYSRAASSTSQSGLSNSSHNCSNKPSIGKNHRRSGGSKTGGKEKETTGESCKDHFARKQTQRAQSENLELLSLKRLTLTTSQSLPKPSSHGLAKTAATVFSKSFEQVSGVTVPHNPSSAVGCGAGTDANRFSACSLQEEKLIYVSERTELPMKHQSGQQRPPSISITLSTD
Sequence of UniProt Q9Y230 (Q9Y230 whole entry): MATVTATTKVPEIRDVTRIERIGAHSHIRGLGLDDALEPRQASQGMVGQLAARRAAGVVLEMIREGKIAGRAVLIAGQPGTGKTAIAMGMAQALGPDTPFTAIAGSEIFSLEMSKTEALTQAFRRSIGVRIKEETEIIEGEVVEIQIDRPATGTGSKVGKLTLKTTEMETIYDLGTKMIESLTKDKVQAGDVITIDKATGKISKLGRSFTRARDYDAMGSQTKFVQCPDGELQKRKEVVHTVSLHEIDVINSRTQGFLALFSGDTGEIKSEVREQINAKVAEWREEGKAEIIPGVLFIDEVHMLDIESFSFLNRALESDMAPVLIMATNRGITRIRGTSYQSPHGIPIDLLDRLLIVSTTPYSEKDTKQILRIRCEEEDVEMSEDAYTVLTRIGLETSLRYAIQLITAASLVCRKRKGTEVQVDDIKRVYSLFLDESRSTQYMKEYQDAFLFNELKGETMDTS
Sequence of UniProt Q9UBB6 (Q9UBB6 whole entry, looked up): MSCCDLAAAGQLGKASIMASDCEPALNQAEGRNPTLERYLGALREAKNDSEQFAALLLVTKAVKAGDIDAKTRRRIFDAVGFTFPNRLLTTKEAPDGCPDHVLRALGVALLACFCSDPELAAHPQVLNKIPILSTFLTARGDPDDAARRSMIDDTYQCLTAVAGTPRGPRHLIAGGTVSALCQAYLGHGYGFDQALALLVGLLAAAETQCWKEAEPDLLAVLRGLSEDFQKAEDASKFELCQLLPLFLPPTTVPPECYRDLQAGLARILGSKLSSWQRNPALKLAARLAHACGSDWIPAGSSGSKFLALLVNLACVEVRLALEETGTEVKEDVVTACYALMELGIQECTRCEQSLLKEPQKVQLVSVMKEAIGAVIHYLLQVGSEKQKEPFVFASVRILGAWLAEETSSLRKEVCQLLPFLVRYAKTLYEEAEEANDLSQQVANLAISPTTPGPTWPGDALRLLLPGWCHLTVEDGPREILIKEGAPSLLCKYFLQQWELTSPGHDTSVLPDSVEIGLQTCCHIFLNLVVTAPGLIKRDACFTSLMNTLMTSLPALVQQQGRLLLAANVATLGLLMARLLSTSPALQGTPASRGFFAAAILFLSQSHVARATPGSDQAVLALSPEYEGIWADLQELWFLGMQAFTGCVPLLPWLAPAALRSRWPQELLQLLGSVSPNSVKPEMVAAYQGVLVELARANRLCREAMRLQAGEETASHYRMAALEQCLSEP
Sequence of UniProt Q9UGP8 (Q9UGP8 whole entry, looked up): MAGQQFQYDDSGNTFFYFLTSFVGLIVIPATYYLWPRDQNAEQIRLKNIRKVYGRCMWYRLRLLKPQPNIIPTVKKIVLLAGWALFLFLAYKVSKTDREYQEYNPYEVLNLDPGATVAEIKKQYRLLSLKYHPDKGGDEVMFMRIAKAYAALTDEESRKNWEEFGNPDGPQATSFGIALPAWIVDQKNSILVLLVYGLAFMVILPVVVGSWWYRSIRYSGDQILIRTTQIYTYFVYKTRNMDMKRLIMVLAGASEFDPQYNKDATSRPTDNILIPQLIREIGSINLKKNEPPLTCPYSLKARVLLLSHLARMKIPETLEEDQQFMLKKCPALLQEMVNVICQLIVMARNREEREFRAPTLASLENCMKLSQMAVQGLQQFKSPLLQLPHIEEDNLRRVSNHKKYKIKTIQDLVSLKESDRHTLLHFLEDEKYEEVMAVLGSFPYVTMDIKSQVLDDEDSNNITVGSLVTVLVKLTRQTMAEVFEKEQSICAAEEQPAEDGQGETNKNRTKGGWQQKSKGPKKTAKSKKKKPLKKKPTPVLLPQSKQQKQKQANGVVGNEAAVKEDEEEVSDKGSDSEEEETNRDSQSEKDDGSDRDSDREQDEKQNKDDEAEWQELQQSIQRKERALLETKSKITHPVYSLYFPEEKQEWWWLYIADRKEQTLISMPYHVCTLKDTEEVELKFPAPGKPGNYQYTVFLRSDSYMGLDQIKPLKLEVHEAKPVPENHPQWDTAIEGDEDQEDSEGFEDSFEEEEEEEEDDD
Sequence of UniProt Q9Y570 (Q9Y570 whole entry, looked up): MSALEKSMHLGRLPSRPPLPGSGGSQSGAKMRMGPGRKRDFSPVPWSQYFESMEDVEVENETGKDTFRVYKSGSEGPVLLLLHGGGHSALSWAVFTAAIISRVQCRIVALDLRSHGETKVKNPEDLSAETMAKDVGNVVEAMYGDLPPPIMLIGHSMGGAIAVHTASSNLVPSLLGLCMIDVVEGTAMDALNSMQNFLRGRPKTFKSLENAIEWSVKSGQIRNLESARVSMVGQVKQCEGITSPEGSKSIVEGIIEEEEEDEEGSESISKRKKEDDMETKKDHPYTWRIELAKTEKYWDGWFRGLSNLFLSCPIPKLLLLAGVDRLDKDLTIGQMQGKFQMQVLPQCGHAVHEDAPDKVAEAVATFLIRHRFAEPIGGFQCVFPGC
Sequence of UniProt Q9HAP2 (Q9HAP2 whole entry): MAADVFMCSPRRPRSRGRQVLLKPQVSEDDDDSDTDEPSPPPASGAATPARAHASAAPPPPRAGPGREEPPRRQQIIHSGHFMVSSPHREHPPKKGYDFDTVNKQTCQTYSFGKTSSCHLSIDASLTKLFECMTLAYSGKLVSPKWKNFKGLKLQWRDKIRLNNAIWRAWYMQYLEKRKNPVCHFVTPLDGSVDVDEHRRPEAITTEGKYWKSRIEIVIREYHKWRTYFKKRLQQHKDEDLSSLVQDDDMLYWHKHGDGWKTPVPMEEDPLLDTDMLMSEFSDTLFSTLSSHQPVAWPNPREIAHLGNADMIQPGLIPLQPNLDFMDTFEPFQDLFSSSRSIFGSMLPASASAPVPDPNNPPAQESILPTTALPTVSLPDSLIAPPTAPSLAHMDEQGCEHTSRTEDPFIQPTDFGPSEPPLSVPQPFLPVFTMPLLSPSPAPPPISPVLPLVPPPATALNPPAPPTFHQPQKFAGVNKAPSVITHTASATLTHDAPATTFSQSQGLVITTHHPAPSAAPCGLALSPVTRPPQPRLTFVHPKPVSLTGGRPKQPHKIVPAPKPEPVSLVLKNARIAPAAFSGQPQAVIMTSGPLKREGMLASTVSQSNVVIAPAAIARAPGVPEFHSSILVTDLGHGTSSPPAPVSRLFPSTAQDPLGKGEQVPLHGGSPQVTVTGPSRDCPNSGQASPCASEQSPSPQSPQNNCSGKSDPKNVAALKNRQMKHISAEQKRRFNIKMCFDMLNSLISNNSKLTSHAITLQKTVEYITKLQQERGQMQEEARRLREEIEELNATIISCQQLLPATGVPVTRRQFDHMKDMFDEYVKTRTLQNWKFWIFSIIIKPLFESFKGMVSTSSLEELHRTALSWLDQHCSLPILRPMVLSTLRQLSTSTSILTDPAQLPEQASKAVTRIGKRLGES
Sequence of UniProt Q9Y2R4 (Q9Y2R4 whole entry): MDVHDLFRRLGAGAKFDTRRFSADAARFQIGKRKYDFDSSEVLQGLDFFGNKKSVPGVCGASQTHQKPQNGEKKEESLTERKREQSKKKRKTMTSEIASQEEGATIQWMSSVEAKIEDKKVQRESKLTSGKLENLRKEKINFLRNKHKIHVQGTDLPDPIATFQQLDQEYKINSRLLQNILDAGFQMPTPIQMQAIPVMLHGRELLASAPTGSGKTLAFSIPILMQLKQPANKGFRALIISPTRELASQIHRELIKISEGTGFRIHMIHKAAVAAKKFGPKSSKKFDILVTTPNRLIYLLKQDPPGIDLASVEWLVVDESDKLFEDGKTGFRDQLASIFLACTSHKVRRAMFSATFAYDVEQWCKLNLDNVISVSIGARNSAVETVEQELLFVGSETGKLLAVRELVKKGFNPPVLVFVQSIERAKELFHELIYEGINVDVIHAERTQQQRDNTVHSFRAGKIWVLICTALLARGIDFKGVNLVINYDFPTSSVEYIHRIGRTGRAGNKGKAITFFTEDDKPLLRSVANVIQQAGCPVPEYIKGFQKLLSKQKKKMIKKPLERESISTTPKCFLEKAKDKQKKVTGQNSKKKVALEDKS
Sequence of UniProt Q9NXV2 (Q9NXV2 whole entry, looked up): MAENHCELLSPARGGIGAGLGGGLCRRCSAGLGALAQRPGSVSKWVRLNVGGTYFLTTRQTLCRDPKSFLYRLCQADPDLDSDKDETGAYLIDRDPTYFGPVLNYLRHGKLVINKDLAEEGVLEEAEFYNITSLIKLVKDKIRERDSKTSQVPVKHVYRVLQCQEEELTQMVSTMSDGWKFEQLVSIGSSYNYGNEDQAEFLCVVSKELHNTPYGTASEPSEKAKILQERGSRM
Sequence of UniProt Q9Y3D8 (Q9Y3D8 whole entry): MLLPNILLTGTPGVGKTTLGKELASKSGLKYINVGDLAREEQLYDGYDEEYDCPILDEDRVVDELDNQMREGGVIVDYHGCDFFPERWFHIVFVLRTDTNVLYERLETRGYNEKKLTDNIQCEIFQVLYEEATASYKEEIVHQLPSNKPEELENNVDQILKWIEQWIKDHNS
Sequence of UniProt Q9NR31 (Q9NR31 whole entry, looked up): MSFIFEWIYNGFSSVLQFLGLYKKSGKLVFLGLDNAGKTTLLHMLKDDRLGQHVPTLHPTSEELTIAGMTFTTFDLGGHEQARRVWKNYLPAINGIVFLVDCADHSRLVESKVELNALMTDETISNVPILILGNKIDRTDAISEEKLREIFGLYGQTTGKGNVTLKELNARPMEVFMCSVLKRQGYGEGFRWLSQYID

log2 ratio of iodoacetamide-alkyne labeling, inactive:
GPHN C419 (UniProt Q9NQX3) 0.38, MAP3K4 C163 (UniProt Q9Y6R4) 0.0336, GPATCH8 C569 (UniProt Q9UKJ3) 0.815, UniProt Q9NPA3_C62 0.293, TLN1 C2161 (UniProt Q9Y490) -0.0698, UniProt Q9Y3U8_C48 0.297, NUDT5 C76 (UniProt Q9UKK9) 0.157, GPHN C26 (UniProt Q9NQX3) -0.0135, UniProt Q9C0E8_C149 0.125, PPA2 C161 (UniProt Q9H2U2) -0.42, KCTD5 C6 (UniProt Q9NXV2) 0.701, BCLAF1 C688 (UniProt Q9NYF8) 0.524, JMJD4 C101 (UniProt Q9H9V9) 0.898, PDS5B C1069 (UniProt Q9NTI5) 0.199, UniProt Q9Y3B4_C83 0.2, MYO6 C1236 (UniProt Q9UM54) 0.0604, UniProt Q9P260_C624 0.299, UniProt Q9NUQ3_C127 0.926, AK6 C53 (UniProt Q9Y3D8) 0.109, DDX52 C536 (UniProt Q9Y2R4) 0.566, UniProt Q9BYG3_C269 0.771, RUVBL2 C227 (UniProt Q9Y230) 0.198, UniProt Q9Y3D0_C93 0.0692, FAM126A C300 (UniProt Q9BYI3) 0.174, SEC63 C366 (UniProt Q9UGP8) -0.163, PNO1 C64 (UniProt Q9NRX1) 0.367, DDX56 C286 (UniProt Q9NY93) 0.51, PRR12 C322 (UniProt Q9ULL5) 0.259, SAR1A C178 (UniProt Q9NR31) 0.0354, MLXIP C738 (UniProt Q9HAP2) -0.0833, CTSZ C92 (UniProt Q9UBR2) -0.349

log2 ratio of iodoacetamide-alkyne labeling, active:
UniProt Q9HBK9_C32 1.1, SLC4A1AP C730 (UniProt Q9BWU0) 1.48, WIPI2 C393 (UniProt Q9Y4P8) 1.22, NCDN C3 (UniProt Q9UBB6) 1.66, PPME1 C381 (UniProt Q9Y570) 1.48, UniProt Q9NWR8_C324 1.65, HEG1 C1360 (UniProt Q9ULI3) 1.36, SAP30BP C127 (UniProt Q9UHR5) 1.3
